According to PMC7862700, “An all-to-all approach to the identification of sequence-specific readers for epigenetic DNA modifications on cytosine”:

What was measured:
Test in all cases: DAPPL (digital affinity profiling via proximity ligation, sequencing); 10 mM Tris-HCl pH 7.5, 50 mM NaCl, 1 mM DTT, 4% glycerol, room temperature, 30 min; GST-TFs on glutathione beads, 16-mer random dsDNA library, 0.1% formaldehyde crosslink after washing; high values mean tight binding
FLI1 = target: T1, FLI1 (Homo sapiens, UniProt Q01543 1-452); conditions: protein: recombinant; tags: N-terminal GST; dsDNA, one strand shown
T1 sequence: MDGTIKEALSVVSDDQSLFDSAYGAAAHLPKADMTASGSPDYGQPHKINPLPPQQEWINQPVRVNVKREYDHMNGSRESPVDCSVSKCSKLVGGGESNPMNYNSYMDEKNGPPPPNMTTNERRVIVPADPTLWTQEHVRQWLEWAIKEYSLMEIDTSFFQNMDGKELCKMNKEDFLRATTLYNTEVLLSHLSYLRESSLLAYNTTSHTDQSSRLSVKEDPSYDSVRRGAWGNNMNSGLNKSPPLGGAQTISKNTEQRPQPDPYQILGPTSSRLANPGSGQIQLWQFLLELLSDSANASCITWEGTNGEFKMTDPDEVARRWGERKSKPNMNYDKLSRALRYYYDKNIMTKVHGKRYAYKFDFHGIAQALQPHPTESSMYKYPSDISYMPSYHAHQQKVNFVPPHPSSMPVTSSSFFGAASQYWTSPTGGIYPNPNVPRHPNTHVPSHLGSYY
In short: (§1)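 Binding signal is given per hexamer as its read frequency for a factor divided by its frequency in the tag-only sample. GST-fused human transcription factors were expressed in yeast, captured on glutathione beads, barcoded with DNA and pooled with that sample, then incubated with 200 nmole of a 16-mer random double-stranded DNA library in Tris/NaCl/DTT/glycerol buffer for 30 min at room temperature. The pools were then washed, crosslinked, proximity-ligated, amplified by PCR and sequenced on an Illumina NextSeq500.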

ELK1 = target: T2, ELK1 (Homo sapiens, UniProt P19419 1-428); conditions: protein: recombinant; tags: N-terminal GST; dsDNA, one strand shown
T2 sequence: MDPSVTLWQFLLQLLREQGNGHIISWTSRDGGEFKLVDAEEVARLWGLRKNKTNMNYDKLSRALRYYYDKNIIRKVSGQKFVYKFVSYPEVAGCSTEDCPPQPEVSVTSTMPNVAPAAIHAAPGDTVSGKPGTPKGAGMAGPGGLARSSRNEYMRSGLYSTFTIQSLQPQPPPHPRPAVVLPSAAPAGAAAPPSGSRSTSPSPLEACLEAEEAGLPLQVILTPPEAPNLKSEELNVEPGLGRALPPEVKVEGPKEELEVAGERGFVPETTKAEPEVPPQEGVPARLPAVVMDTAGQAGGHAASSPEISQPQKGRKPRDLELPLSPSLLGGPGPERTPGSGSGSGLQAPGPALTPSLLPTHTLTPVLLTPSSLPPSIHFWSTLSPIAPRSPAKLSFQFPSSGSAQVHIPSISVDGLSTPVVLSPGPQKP
In short: as §1

GABPA = target: T3, GABPA (Homo sapiens, UniProt Q06546 1-454); conditions: protein: recombinant; tags: N-terminal GST; dsDNA, one strand shown
T3 sequence: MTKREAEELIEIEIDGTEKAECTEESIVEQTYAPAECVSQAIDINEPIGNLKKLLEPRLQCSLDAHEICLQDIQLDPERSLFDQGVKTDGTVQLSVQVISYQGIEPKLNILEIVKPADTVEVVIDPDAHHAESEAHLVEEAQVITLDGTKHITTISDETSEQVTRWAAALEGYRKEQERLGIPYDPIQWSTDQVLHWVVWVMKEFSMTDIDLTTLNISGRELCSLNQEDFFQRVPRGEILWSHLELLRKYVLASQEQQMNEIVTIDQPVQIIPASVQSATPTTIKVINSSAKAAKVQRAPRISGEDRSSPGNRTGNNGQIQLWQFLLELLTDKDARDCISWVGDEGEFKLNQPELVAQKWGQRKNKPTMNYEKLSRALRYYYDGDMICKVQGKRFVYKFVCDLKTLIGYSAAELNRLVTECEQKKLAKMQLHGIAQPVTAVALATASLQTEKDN
In short: as §1

ERG = target: T4, ERG (Homo sapiens, UniProt P11308 1-479); conditions: protein: recombinant; tags: N-terminal GST; dsDNA, one strand shown
T4 sequence: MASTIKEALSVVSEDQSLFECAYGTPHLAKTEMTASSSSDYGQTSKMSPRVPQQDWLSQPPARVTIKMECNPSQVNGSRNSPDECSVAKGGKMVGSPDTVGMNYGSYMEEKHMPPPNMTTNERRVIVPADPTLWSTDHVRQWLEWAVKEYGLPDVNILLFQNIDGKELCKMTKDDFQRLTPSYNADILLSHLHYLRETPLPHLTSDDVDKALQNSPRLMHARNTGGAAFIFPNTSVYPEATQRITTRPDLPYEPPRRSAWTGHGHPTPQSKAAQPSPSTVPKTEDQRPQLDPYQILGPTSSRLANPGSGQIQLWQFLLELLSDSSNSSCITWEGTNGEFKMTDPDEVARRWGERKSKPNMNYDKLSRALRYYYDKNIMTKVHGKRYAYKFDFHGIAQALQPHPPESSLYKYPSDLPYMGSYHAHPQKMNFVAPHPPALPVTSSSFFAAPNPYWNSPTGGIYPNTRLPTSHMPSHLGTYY
In short: as §1

ELF1 = ELF1 (Homo sapiens, UniProt P32519 1-619); conditions: protein: recombinant; tags: N-terminal GST; dsDNA, one strand shown
In short: as §1

EHF = target: T5, EHF (Homo sapiens, UniProt Q9NZC4 1-300); conditions: protein: recombinant; tags: N-terminal GST; dsDNA, one strand shown
T5 sequence: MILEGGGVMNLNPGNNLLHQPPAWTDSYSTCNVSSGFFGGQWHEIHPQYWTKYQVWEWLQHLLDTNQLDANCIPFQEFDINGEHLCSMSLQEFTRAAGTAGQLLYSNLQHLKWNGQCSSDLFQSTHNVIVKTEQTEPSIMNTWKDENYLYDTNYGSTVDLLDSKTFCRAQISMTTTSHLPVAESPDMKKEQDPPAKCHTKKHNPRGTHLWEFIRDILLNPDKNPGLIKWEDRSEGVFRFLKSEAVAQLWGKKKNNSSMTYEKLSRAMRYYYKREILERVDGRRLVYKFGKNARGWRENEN
In short: as §1

SPI1 = SPI1 (Homo sapiens, UniProt P17947 1-270); conditions: protein: recombinant; tags: N-terminal GST; dsDNA, one strand shown
In short: as §1

SPIB = SPIB (Homo sapiens, UniProt Q01892 1-262); conditions: protein: recombinant; tags: N-terminal GST; dsDNA, one strand shown
In short: as §1

ELK3 = target: T6, ELK3 (Homo sapiens, UniProt P41970 1-407); conditions: protein: recombinant; tags: N-terminal GST; dsDNA, one strand shown
T6 sequence: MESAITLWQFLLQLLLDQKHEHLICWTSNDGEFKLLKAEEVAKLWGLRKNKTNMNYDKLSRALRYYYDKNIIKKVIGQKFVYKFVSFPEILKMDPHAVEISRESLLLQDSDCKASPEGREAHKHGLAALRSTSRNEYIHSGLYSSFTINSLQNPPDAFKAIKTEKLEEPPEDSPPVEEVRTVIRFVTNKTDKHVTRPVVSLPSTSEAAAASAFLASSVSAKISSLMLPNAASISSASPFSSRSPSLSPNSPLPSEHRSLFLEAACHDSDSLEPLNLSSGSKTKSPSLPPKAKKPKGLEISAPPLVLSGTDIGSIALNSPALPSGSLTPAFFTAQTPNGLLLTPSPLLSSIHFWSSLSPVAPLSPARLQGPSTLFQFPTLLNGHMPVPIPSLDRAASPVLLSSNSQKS
In short: as §1

FEV = target: T7, FEV (Homo sapiens, UniProt Q99581 1-238); conditions: protein: recombinant; tags: N-terminal GST; dsDNA, one strand shown
T7 sequence: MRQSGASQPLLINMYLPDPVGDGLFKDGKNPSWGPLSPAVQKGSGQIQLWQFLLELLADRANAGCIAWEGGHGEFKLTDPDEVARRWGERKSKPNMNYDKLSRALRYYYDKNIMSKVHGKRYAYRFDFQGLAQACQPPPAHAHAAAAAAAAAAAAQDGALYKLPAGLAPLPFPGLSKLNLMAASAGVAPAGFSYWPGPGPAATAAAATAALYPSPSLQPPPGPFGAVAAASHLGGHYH
In short: as §1

ETV5 = ETV5 (Homo sapiens, UniProt P41161 1-510); conditions: protein: recombinant; tags: N-terminal GST; dsDNA, one strand shown
In short: as §1

HSF1 = HSF1 (Homo sapiens, UniProt Q00613 1-529); conditions: protein: recombinant; tags: N-terminal GST; chain copies: 3; dsDNA, one strand shown
In short: as §1

SPIC = target: T8, SPIC (Homo sapiens, UniProt Q8N5J4 1-248); conditions: protein: recombinant; tags: N-terminal GST; dsDNA, one strand shown
T8 sequence: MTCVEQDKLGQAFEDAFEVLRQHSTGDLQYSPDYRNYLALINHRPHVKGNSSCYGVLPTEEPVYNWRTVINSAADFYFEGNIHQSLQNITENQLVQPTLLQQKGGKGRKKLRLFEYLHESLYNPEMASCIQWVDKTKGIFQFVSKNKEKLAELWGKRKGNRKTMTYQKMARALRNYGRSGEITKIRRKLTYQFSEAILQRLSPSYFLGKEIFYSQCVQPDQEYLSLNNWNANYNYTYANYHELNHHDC
In short: as §1

ELF4 = ELF4 (Homo sapiens, UniProt Q99607 1-663); conditions: protein: recombinant; tags: N-terminal GST; dsDNA, one strand shown
In short: as §1

ELK4 = target: T9, ELK4 (Homo sapiens, UniProt P28324-2 1-405); conditions: protein: recombinant; tags: N-terminal GST; dsDNA, one strand shown
T9 sequence: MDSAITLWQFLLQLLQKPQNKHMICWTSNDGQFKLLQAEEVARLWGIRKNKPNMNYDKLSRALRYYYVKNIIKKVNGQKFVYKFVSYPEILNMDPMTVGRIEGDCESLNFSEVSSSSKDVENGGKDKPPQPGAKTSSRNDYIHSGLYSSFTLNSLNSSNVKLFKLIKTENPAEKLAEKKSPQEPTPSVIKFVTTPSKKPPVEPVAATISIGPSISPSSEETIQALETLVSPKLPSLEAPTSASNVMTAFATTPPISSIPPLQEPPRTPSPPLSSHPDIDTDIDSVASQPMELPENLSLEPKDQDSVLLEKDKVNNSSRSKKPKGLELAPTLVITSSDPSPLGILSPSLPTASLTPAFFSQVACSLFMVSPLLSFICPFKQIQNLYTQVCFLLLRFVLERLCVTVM
In short: as §1

ETV2 = target: T10, ETV2 (Homo sapiens, UniProt O00321 1-342); conditions: protein: recombinant; tags: N-terminal GST; dsDNA, one strand shown
T10 sequence: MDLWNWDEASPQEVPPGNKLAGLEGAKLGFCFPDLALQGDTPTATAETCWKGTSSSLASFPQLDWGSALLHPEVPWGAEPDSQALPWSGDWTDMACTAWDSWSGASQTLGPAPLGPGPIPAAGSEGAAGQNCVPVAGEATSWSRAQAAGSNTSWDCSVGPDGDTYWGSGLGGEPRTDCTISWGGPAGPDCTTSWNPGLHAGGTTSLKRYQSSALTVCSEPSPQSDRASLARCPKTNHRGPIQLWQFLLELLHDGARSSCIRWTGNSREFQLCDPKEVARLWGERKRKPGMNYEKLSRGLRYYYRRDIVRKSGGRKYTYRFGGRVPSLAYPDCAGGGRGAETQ
In short: as §1

ELF3 = target: T11, ELF3 (Homo sapiens, UniProt P78545 1-371); conditions: protein: recombinant; tags: N-terminal GST; dsDNA, one strand shown
T11 sequence: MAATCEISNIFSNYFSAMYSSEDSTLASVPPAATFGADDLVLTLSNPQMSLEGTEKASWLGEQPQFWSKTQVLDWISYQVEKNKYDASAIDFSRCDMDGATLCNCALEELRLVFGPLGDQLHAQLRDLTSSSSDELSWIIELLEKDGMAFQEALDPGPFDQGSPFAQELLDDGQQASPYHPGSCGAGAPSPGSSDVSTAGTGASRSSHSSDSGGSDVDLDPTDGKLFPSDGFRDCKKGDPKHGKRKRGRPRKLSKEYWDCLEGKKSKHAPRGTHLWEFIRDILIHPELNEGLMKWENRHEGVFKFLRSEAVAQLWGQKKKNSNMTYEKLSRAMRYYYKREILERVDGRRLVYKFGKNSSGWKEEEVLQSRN
In short: as §1

CRX = CRX (Homo sapiens, UniProt O43186 1-299); conditions: protein: recombinant; tags: N-terminal GST; dsDNA, one strand shown
In short: as §1

ETV1 = ETV1 (Homo sapiens, UniProt P50549 1-477); conditions: protein: recombinant; tags: N-terminal GST; dsDNA, one strand shown
In short: as §1

Sequence of CRX (O43186 whole entry): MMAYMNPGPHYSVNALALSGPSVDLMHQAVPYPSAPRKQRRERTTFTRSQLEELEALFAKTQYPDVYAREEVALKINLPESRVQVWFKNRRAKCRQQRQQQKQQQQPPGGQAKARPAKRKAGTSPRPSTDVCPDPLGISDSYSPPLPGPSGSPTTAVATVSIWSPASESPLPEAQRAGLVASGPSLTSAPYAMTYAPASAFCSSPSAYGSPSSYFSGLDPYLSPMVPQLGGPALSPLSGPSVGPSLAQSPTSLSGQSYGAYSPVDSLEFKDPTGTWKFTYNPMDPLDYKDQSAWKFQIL
Sequence of ETV1 (P50549 whole entry): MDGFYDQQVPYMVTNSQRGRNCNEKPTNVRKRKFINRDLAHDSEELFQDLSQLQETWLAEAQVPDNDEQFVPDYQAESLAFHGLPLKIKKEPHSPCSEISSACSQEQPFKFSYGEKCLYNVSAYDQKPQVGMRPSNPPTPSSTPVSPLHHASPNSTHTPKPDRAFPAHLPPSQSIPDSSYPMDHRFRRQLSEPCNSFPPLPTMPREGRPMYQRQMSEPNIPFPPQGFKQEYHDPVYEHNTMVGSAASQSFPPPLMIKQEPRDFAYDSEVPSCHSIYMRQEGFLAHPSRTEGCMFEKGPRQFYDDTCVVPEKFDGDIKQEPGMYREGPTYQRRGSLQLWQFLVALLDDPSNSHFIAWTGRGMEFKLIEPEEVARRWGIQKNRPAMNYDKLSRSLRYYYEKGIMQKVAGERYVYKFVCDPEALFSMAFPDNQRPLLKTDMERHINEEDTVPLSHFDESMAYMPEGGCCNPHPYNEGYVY
Sequence of ELF4 (Q99607 whole entry): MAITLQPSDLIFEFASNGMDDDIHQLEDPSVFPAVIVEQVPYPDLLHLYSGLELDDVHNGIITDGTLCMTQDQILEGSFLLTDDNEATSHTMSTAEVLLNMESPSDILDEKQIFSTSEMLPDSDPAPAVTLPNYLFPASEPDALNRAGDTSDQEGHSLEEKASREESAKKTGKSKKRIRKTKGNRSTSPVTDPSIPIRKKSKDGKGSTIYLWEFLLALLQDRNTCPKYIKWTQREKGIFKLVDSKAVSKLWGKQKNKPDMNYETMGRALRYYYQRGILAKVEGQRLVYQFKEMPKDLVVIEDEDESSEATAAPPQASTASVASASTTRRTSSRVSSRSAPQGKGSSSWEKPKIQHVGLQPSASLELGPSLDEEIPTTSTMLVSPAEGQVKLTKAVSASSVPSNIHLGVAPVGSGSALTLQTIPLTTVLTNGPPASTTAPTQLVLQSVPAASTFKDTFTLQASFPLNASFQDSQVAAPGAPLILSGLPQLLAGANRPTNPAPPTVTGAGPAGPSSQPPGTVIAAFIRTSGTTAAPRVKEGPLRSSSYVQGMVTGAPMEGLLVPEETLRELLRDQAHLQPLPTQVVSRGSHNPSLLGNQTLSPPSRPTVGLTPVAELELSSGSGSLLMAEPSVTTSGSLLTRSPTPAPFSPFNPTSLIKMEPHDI
Sequence of SPIB (Q01892 whole entry): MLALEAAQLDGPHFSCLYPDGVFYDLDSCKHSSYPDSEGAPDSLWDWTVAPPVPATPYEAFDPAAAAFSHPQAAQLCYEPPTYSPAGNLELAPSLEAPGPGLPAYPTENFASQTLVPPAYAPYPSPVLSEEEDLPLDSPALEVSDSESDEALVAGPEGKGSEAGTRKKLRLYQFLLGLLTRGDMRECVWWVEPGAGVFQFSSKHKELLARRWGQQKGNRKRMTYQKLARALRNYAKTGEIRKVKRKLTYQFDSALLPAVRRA
Sequence of ELF1 (P32519 whole entry): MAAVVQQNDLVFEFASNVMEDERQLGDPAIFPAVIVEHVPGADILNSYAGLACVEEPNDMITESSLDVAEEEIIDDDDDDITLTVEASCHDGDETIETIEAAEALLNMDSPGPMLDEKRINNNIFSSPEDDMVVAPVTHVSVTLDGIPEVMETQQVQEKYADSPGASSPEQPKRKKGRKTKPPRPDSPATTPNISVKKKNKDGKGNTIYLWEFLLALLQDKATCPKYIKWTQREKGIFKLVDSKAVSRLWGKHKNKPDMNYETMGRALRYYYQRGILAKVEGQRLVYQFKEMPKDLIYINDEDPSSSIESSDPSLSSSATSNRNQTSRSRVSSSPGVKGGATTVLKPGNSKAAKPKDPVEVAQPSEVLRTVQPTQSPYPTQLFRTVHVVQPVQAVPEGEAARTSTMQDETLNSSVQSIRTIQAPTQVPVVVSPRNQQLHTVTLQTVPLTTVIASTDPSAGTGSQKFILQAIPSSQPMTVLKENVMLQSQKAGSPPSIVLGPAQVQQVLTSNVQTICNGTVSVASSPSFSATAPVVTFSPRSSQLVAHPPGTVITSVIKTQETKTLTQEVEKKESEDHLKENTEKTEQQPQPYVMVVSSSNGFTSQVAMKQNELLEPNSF
Sequence of HSF1 (Q00613 whole entry): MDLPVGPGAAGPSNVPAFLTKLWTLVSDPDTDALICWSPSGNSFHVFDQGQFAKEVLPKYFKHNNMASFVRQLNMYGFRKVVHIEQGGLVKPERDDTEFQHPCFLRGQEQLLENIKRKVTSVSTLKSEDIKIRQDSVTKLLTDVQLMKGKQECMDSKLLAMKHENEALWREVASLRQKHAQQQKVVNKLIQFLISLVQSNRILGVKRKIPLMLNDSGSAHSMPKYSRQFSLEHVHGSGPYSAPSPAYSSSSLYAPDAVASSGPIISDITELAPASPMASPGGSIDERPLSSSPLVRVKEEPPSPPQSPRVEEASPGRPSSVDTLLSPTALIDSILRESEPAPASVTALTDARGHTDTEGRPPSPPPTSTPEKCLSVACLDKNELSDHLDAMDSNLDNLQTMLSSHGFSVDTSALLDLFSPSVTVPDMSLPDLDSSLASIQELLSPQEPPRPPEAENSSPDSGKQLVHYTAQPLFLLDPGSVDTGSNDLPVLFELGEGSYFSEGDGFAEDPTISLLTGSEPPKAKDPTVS
Sequence of ETV5 (P41161 whole entry): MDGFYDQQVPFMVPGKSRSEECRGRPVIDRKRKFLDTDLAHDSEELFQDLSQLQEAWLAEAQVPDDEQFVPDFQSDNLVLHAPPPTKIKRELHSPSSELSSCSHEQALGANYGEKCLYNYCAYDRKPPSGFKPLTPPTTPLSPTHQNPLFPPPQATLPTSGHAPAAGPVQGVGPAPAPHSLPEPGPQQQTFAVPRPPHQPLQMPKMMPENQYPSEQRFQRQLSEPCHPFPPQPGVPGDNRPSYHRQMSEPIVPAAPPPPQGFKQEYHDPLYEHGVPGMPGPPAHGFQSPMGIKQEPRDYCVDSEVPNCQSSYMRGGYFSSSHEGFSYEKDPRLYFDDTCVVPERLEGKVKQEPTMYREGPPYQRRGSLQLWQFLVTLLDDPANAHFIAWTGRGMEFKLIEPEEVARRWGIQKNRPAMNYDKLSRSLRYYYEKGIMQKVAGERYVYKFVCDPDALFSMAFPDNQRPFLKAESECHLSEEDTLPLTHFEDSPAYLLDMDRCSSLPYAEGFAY

With CGCCCT the binding signal (FLI1) was 1.44 fold enrichment (6-mer frequency, TF over GST control), the binding signal (ELK1) was 1.36 fold enrichment (6-mer frequency, TF over GST control) and the binding signal (GABPA) was 1.37 fold enrichment (6-mer frequency, TF over GST control). The binding signal (ERG) was 1.31 fold enrichment (6-mer frequency, TF over GST control), the binding signal (ELF1) was 1.43 fold enrichment (6-mer frequency, TF over GST control) and the binding signal (EHF) was 1.35 fold enrichment (6-mer frequency, TF over GST control). The binding signal (SPI1) was 1.24 fold enrichment (6-mer frequency, TF over GST control), the binding signal (SPIB) was 1.36 fold enrichment (6-mer frequency, TF over GST control) and the binding signal (ELK3) was 1.5 fold enrichment (6-mer frequency, TF over GST control). For the same sequence, the binding signal (FEV) was 1.37 fold enrichment (6-mer frequency, TF over GST control), the binding signal (ETV5) was 1.29 fold enrichment (6-mer frequency, TF over GST control) and the binding signal (HSF1) was 1.13 fold enrichment (6-mer frequency, TF over GST control). The binding signal (SPIC) was 1.21 fold enrichment (6-mer frequency, TF over GST control), the binding signal (ELF4) was 1.47 fold enrichment (6-mer frequency, TF over GST control) and the binding signal (ELK4) was 1.1 fold enrichment (6-mer frequency, TF over GST control). For the same sequence, the binding signal (ETV2) was 1.4 fold enrichment (6-mer frequency, TF over GST control), the binding signal (ELF3) was 1.04 fold enrichment (6-mer frequency, TF over GST control) and the binding signal (CRX) was 1.11 fold enrichment (6-mer frequency, TF over GST control). The binding signal (ETV1) was 1.37 fold enrichment (6-mer frequency, TF over GST control).
